Some test systems named below: DU-145 prostate; K-562 leukemia; MALME-3M melanoma; MDA-MB-231 breast; RXF 393 renal; SF-268 CNS; SF-295 CNS; SF-539 CNS; UACC-257 melanoma; M14 melanoma; HCT-15 colon; HT29 colon; SNB-75 CNS; SNB-19 CNS; U251 CNS; PC-3 prostate; SK-MEL-5 melanoma; UACC-62 melanoma; LOX IMVI melanoma; SK-MEL-28 melanoma.
What all share (assay): NCI-60 one-dose screen, 48 h (100 = growth as untreated, 0 = no growth, -100 = all killed)
What all share (conditions): 10 µM unless noted

SMILES strings stand for the structures. Compounds without any hit were thinned out: in the full panel of roughly 83,000, 20% have a hit.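 96-well plates, one dose, 48 hours. Percent growth reported; active if below 10.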 Values without a mark were called inactive. Activity calls are given as the source filed them.

In the case of `CCOC(=O)CC(c1ccccc1)C(C#N)c1ccccc1` (stereo not given), the growth in the test on DU-145 prostate was 104%; with K-562 leukemia it was 108%; in the test on MALME-3M melanoma, 90.9%; in the test with MDA-MB-231 breast it was 106%; in the test with RXF 393 renal, 87.5%; with SF-268 CNS, 99.4%. Besides, the growth in the test on SF-295 CNS was 110%; in the test on SF-539 CNS, 109%; with UACC-257 melanoma, 94.2%; in the test on M14 melanoma it was 91.8%; with HCT-15 colon, 103%; with HT29 colon it was 103%. In addition, the growth in the test on SNB-75 CNS was 82.1%; in the test on SNB-19 CNS, 111%; with U251 CNS it was 97.6%; in the test with PC-3 prostate, 89.5%; with SK-MEL-5 melanoma, 98.7%; in the test with UACC-62 melanoma, 97.3%. Besides, the growth in the test with LOX IMVI melanoma was 103%; in the test on SK-MEL-28 melanoma it was 95.5%.
Take `CCCCCCCCCCCCNC(=S)N/N=C/c1ccccc1O`: the growth in the test with DU-145 prostate is 68.1%; in the test with K-562 leukemia, 61.2%; with MALME-3M melanoma it was 98.9%; in the test with MDA-MB-231 breast, 78.8%; with RXF 393 renal it was 107%; with SF-268 CNS it was 65.5%. Also, the growth in the test on SF-295 CNS was 70.7%; in the test with SF-539 CNS, 85.4%; with UACC-257 melanoma, 98.2%; in the test on M14 melanoma, 78.1%; in the test with HCT-15 colon, 56.9%; in the test with HT29 colon, 36.6%. In addition, the growth was 81.1% in the test with SNB-75 CNS; 80.2% with SNB-19 CNS; 78.4% in the test with U251 CNS; 69.5% in the test with PC-3 prostate; 88.8% in the test with SK-MEL-5 melanoma; 77.7% in the test on UACC-62 melanoma. In addition, the growth in the test on LOX IMVI melanoma is 60.5%; in the test on SK-MEL-28 melanoma, 93.3%.
`Cc1nc(Cl)cc(N(c2cc(Cl)nc(C)n2)c2ncc(C(=O)Nc3c(C)cccc3Cl)s2)n1`: the growth in the test on DU-145 prostate was 76.5%; with K-562 leukemia, 6.72% (active); in the test with MALME-3M melanoma, 62.5%; in the test on MDA-MB-231 breast it was 24%; in the test on RXF 393 renal, 3.03% (active); in the test with SF-268 CNS it was 47%. In addition, the growth with SF-295 CNS is 50.4%; with SF-539 CNS, 38.9%; in the test with UACC-257 melanoma, 79.6%; with M14 melanoma, 79.6%; in the test on HCT-15 colon, 59.4%; with HT29 colon, 20.4%. Further, the growth in the test on SNB-75 CNS is -30.3% (active); with SNB-19 CNS, 72.9%; with U251 CNS, 54.6%; with PC-3 prostate, 32.4%; in the test with SK-MEL-5 melanoma, 46.2%; in the test with UACC-62 melanoma it was 53.3%. Also, the growth in the test on LOX IMVI melanoma is 14.2%; in the test on SK-MEL-28 melanoma it was 78%.
On to `COc1ccc(CC(C#N)c2ccc(Cl)cc2)cc1` (stereo not given), for which the growth in the test with DU-145 prostate is 77.3%; in the test on K-562 leukemia it was 41.6%; with MALME-3M melanoma, 89.3%; in the test on MDA-MB-231 breast, 79.7%; in the test on RXF 393 renal it was 92.1%; in the test with SF-268 CNS, 78%. Also, the growth was 78.9% with SF-295 CNS; 85.1% with SF-539 CNS; 91.7% in the test on UACC-257 melanoma; 73.3% in the test on M14 melanoma; 60.6% in the test on HCT-15 colon; 55.3% in the test with HT29 colon. In addition, the growth in the test with SNB-75 CNS was 75.9%; in the test on SNB-19 CNS it was 82.1%; in the test with U251 CNS it was 77.6%; in the test on PC-3 prostate, 85.9%; in the test with SK-MEL-5 melanoma, 76.8%; in the test on UACC-62 melanoma it was 69.6%. The growth was 79.3% in the test on LOX IMVI melanoma and 91.5% in the test with SK-MEL-28 melanoma.
On to `CCn1cc(-c2cc(-c3ccc(Cl)cc3)nc(N)n2)c(-c2ccc(Br)cc2)n1`, for which the growth in the test with DU-145 prostate was 99.4%; in the test on K-562 leukemia, 77.4%; with MALME-3M melanoma it was 93.8%; with MDA-MB-231 breast it was 60.6%; with RXF 393 renal it was 94.8%; with SF-268 CNS, 94.8%. The growth in the test with SF-295 CNS was 84.3%; in the test with SF-539 CNS, 87.3%; with UACC-257 melanoma, 73.5%; with M14 melanoma it was 74.5%; with HCT-15 colon, 64.9%; with HT29 colon, 55.8%. For the same compound, the growth is 82.4% with SNB-75 CNS; 88.7% with SNB-19 CNS; 87% in the test with U251 CNS; 47% with PC-3 prostate; 90.8% with SK-MEL-5 melanoma; 60.7% in the test on UACC-62 melanoma. Further, the growth is 88.5% in the test on LOX IMVI melanoma and 61.3% in the test with SK-MEL-28 melanoma.
As to `Cn1cc(-c2noc(-c3cn(C)c4ncc(F)cc34)n2)c2ccccc21`, the growth is 79.2% with DU-145 prostate; 77% with K-562 leukemia; 66% in the test with MALME-3M melanoma; 55.1% in the test on MDA-MB-231 breast; 73.1% in the test on RXF 393 renal; 71.4% in the test with SF-268 CNS. The growth was 49.6% with SF-295 CNS; 75.2% with SF-539 CNS; 101% in the test with UACC-257 melanoma; 71.7% in the test with M14 melanoma; 58.2% with HCT-15 colon; 66.1% in the test with HT29 colon. Besides, the growth with SNB-75 CNS is 1.91% (active); in the test on SNB-19 CNS, 81.2%; with U251 CNS, 30.8%; in the test on PC-3 prostate, 71.7%; in the test with SK-MEL-5 melanoma, 82.8%; with UACC-62 melanoma it was 80.1%. Also, the growth in the test with LOX IMVI melanoma was 52.3%; with SK-MEL-28 melanoma it was 94.1%.
In the case of `CC1(C)C(=O)/C(=C\c2cccnc2)C[C@]2(C)[C@H]3CC[C@@H]4[C@H]5[C@H](C(=O)/C=C/c6cccnc6)CC[C@]5(C(=O)O)CC[C@@]4(C)[C@]3(C)CC[C@@H]12`, the growth in the test on DU-145 prostate was -80.6% [100 µM] (active); in the test with K-562 leukemia, 6.57% [100 µM] (active); in the test with MALME-3M melanoma, -73.8% [100 µM] (active); in the test on MDA-MB-231 breast it was -34.6% [100 µM] (active); with RXF 393 renal it was -61.9% [100 µM] (active); with SF-268 CNS, -34.9% [100 µM] (active). The growth in the test on SF-295 CNS was -75.8% [100 µM] (active); in the test with SF-539 CNS, -56.9% [100 µM] (active); in the test on UACC-257 melanoma, -52% [100 µM] (active); in the test on M14 melanoma, -38.4% [100 µM] (active); in the test on HCT-15 colon, -74.6% [100 µM] (active); in the test on HT29 colon, -72% [100 µM] (active). Also, the growth in the test with SNB-75 CNS was -96.5% [100 µM] (active); with SNB-19 CNS, -83.3% [100 µM] (active); with U251 CNS, -82.3% [100 µM] (active); in the test with PC-3 prostate, -38.4% [100 µM] (active); with SK-MEL-5 melanoma it was -73.5% [100 µM] (active); with UACC-62 melanoma, -89.8% [100 µM] (active). Further, the growth in the test on LOX IMVI melanoma was -68.9% [100 µM] (active); in the test on SK-MEL-28 melanoma, -71.7% [100 µM] (active).

The values are drawn from PubChem BioAssay (NCI).
